Source: PubChem BioAssay AID504697 (The Scripps Research Institute Molecular Screening Center, 2011)
Unmarked numbers belong to inactive results. Active and inactive are the calls of the source.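 Rule for the calls: active = EC50 at or below 10 µM; inactive = EC50 above 10 µM.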

Assay: compound autofluorescence in calcium buffer – biochemical, fluorescence, no RTF in test wells, artefact control for cardiac thin filament activator project, dose response (AID 504697);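 note: emission near 535 nm under roughly 485 nm excitation as for IANBD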
Settings: compound-only fluorescence in RTF assay buffer with Ca2+ (no RTF in test wells), artifact counterscreen

SMILES	EC50
CCOC(=O)/C(=C\c1c[nH]c2ccccc12)NC(C)=O	> 71.4 µM
C[C@@H](C(=O)N1CCNCC1)n1cc(CCCN=C(N)N)nn1	> 71.5 µM
CN(/N=C/c1ccc(-c2ccc([N+](=O)[O-])cc2)o1)c1ccccc1	> 71.5 µM
CCN1/C(=C/c2ccc3cc(C)ccc3[n+]2CC)Sc2ccccc21	> 71.4 µM
Cc1cc(C)c2nc(NC(=O)C3CCCO3)sc2c1 (configuration not stated)	> 71.5 µM
O=[n+]1c2c(n([O-])c3ccccc31)CCC2	> 71.5 µM
CN1c2ccccc2C(O)=C(C(=S)Nc2ccc(F)c(Cl)c2)S1(=O)=O	> 71.5 µM
CC(=O)Nc1cc(C(=O)NCc2ccco2)ccc1Sc1ccc(F)cc1	> 71.5 µM
O=C(c1cnc2ccccc2n1)N1CCN(c2ccc(C(F)(F)F)cn2)CC1	> 71.4 µM
O=C(CCSc1ccccc1)N1CCN(C(=O)c2ccco2)CC1	> 71.5 µM
CC1(C)CC(=O)C=C(Nc2ccccc2N)C1	> 71.5 µM
COc1cc(OC)c(C(=O)OC(C)C(=O)Nc2cccc(C(F)(F)F)c2)cc1OC (configuration not stated)	> 71.5 µM
CCN(CC(=O)Nc1ccccc1C(F)(F)F)C(=O)c1ccc(-n2nc(C)c(CCC(=O)OC)c2C)cc1	> 71.5 µM
COc1ccc2nc(-c3ccccn3)[nH]c2c1	> 71.5 µM
O=c1[nH][nH]c(C(F)(F)F)c1C=NCc1ccccc1Cl	> 71.4 µM
CCN(CC)c1ccc(/C=C2\SC(N)=NC2=O)cc1	30.6 µM
CC(=O)Oc1ccc(NC(=O)Cc2ccccc2)c(C(=O)O)c1	> 71.5 µM
CCOc1ccc2ccccc2c1CNCCN1CCOCC1	> 71.5 µM
Cc1ccc(NC(=O)CN(C)c2ccc(S(=O)(=O)N3CCCC3)cn2)cc1	> 71.5 µM

SMILES	EC50
CN(/N=C/c1ccc(N(C)C)cc1)C1=NS(=O)(=O)c2ccccc21	22.5 µM
COc1cc(-c2c(-c3ccc4c(c3)OCO4)noc2C)ccc1F	> 71.4 µM
CCc1ccc2c(COC(=O)CNS(=O)(=O)c3ccc(NC(C)=O)cc3)cc(=O)oc2c1	> 71.5 µM
C=CCOc1ccc(Br)cc1CNCC	> 71.6 µM
O=C(c1ccc(COc2ccccc2Br)o1)N1N=C(C(F)F)CC1(O)C(F)F (configuration not stated)	> 71.5 µM
COc1cc(/C=C(\C#N)c2nc3ccccc3[nH]2)cc(OC)c1O	11.1 µM
N#C/C(=C\c1c[nH]c2ccccc12)C(=O)Nc1ncc(Cc2ccc(Cl)cc2Cl)s1	> 71.5 µM
O=C(O)c1ncc(-c2ccccc2)cn1	> 71.5 µM
CC1(C)CCN2CCC(C)(C)c3c(O)ccc1c32	5.84 µM (active)
CC1=CC(=C(C#N)c2nc3ccccc3s2)C=C(C)N1c1ccc(F)cc1	22.2 µM
Cc1cc(C=C2C(=O)c3ccccc3C2=O)c(C)n1-c1ccccc1	29.9 µM
COc1ccc2nc(C)c3cc(C)oc3c2c1	> 71.4 µM
Cc1ccnc(N/C=C(\C#N)c2nc(-c3cccc(Br)c3)cs2)c1	1.59 µM (active)
CCc1ccc(C(=O)NNC(=O)c2cccc(N3C(=O)CCC3=O)c2)cc1	> 71.5 µM
O=C(Cn1cnc2c(cnn2-c2ccccc2)c1=O)Nc1ccc(S(=O)(=O)N2CCOCC2)cc1	> 71.5 µM
COC(=O)C(=N/Nc1ccccc1C(=O)OC)/C(C)=N/O	> 71.5 µM
CCOC(=O)N1CCN(C(=S)Nc2ccccc2C)CC1	> 71.4 µM
CCOC(=O)c1sc2nc(C)nc(SCC(=O)NC3CCS(=O)(=O)C3)c2c1C (configuration not stated)	> 71.5 µM
